Molecules are shown by their SMILES. Results with a measured potency or affinity are listed apart. Active and inactive are the calls of the source.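 The calls were made as follows: active = compounds whose fitted half-maximal cell-killing dose is at most twice the top tested dose; inconclusive = flat curve with 30 to 70 percent signal loss, or poor fit; inactive = the rest.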

This test is described as follows: HEK293T cell cytotoxicity, dose response, cytotoxicity control, luminescence plate reader, powder samples, set 4 (AID 651863). The conditions noted are these: HEK293T viability, CellTiter-Glo ATP luminescence, 48 h; series mostly up to 26 µM. On the technique in general: In ATP-based viability assays light output follows the ATP content of the culture.
For the compound `C[C@H](NC(=O)C1CCCC[C@H]1C(=O)O)c1ccccc1` (mixture of isomers), the outcome was inactive.
`O=C(O)C1CCCCC1C(=O)Nc1ccccc1CN1C(=O)c2ccccc2C1=O` (configuration not stated): the compound was classed as inactive.
Consider `O=C(O)C1CCCCC1C(=O)N1CCc2ccccc2C1CN1C(=O)c2ccccc2S1(=O)=O` (configuration not stated), for which the call was inactive.
Take `Cc1ccc(S(=O)(=O)Nc2cc(C(C(=O)OC(C)C)C(=O)C(F)(F)F)c(O)c3ccccc23)cc1` (configuration not stated): the outcome was inactive.
For `O=C(O)[C@H]1C2C=CC(C2)[C@H]1C(=O)N1CCc2ccccc2C1CN1C(=O)c2ccccc2C1=O` (some centres not stated), the compound was classed as inactive.
On to `Cc1ccc(S(=O)(=O)NC(=O)[C@@H]2c3ccccc3CCN2C(=O)[C@@H]2CCCC[C@@H]2C(=O)O)cc1`, for which the call was inactive.
Turning to `O=C(O)C1CCCCC1C(=O)NCC1c2ccccc2CCN1C(=O)Cc1ccccc1` (configuration not stated), the compound was classed as inactive.
The same measure, in the same setting: for `O=C(NCCCN1CCOCC1)c1ccccc1C(=O)NC[C@@H]1c2ccccc2CCN1C(=O)C1CCCCC1C(=O)O` (some centres not stated) the value was “inactive”.
`O=C1c2ccccc2C(=O)N1CC1c2ccccc2CCN1C(=O)Cc1ccccc1` (configuration not stated): the activity change, negative = cytotoxicity was 0.765% [at 6 µM] (inactive).
Consider `O=C(Oc1cc(CN2C(=O)c3ccccc3C2=O)c2ccccc2[n+]1[O-])c1cccc(Cl)c1`, for which the compound was classed as inactive.
Regarding `O=C(O)[C@H]1CCCC[C@H]1C(=O)N1CCc2ccccc2[C@H]1CNS(=O)(=O)c1ccc([N+](=O)[O-])cc1`, the compound was called inactive.
With `Cc1cc(C)c(S(=O)(=O)Nc2nc(NCCO)nc3ccccc23)c(C)c1`, the result was inactive.
`Cc1cc(C)c(S(=O)(=O)Nc2nc(N(C)C)nc3ccccc23)c(C)c1`: the outcome was inactive.
As for `O=C(O)[C@H]1CCCC[C@H]1C(=O)N1CCc2ccccc2[C@H]1CNS(=O)(=O)c1ccccc1`, the call was inactive.
On to `Cc1ccc(S(=O)(=O)NC[C@@H]2c3ccccc3CCN2C(=O)[C@@H]2CCCC[C@@H]2C(=O)O)c(C)c1`, for which the compound was called inactive.
In the case of `O=C(O)c1ccccc1C(=O)N1CCc2ccccc2C1CN1C(=O)c2ccccc2C1=O` (configuration not stated), the outcome was inactive.
On the same count and under the same terms, for `CCOC(=O)C(C(=O)OCC)c1cc(CN2C(=O)c3ccccc3C2=O)c2ccccc2n1` the value was “inactive”; for `NC(=O)c1ccccc1C(=O)NC[C@@H]1c2ccccc2CCN1C(=O)[C@@H]1CCCC[C@@H]1C(=O)O`, “inactive”; for `O=C(O)C1CCCCC1C(=O)N1CCCCC1CN1C(=O)c2ccccc2C1=O` (configuration not stated), “inactive”.
For `O=C1c2ccccc2C(=O)N1CC1=NCCc2ccccc21`, the result was inactive.
In the case of `O=C(O)[C@H]1CCCC[C@H]1C(=O)N1CCc2ccccc2C1CCN1C(=O)c2ccccc2C1=O` (some centres not stated), the result was inactive.
Regarding `C[C@@H](NC(=O)C1CCCC[C@H]1C(=O)O)c1ccccc1` (mixture of isomers), the compound was classed as inactive.
Turning to `O=C(O)C1CCCCC1C(=O)N1CCc2ccccc2C1c1ccccc1` (configuration not stated), the outcome was inactive.
In the case of `O=C(NC[C@@H]1c2ccccc2CCN1C(=O)[C@@H]1CCCC[C@@H]1C(=O)O)c1ccc(CCl)cc1`, the call was inactive.
On the same count and under the same terms, to `O=C(O)[C@H]1CCCC[C@H]1C(=O)N1CCC2=C(CCCC2)C1CN1C(=O)c2ccccc2C1=O` (some centres not stated) belongs “inactive”; to `O=C(O)C1CCCCC1C(=O)N1CCc2ccccc2[C@H]1C(=O)NCCc1ccccc1` (some centres not stated), “inactive”; to `Cc1ccc(S(=O)(=O)NNc2nc(C(C(=O)OC(C)C)C(=O)C(F)(F)F)nc3ccccc23)cc1` (configuration not stated), “inactive”.
Regarding `O=C1c2ccccc2C(=O)N1C[C@H]1NCCc2ccccc21`, the outcome was inactive.
As to `O=C(O)/C=C\C(=O)N1CCc2ccccc2C1CN1C(=O)c2ccccc2C1=O` (configuration not stated), the outcome was inactive.
The same measure, in the same setting: to `Cc1cc(C)c(S(=O)(=O)Nc2nc(C(C(=O)OC(C)C)C(=O)C(F)(F)F)nc3ccccc23)c(C)c1` (configuration not stated) belongs “inactive”; to `O=C(O)[C@H]1CCCC[C@H]1C(=O)N1CCc2ccccc2C1` (racemic), “inactive”.
Regarding `Cc1cc(C)c(S(=O)(=O)Nc2cc(C(C(=O)OC(C)C)C(=O)C(F)(F)F)c(O)c3ccccc23)c(C)c1` (configuration not stated), the compound was called inactive.
